Assay [1] in a line: P-glycoprotein substrates identified in KB-8-5-11 adenocarcinoma cell line, qHTS therapeutic library screen (AID 1346987). Also: nearly all actives have a fitted effect of over 65% in size. Also: potency is read from the fitted curve at half-maximal effect. The essentials: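 KB-8-5-11: colchicine-selected sub-line of KB-3-1 over-expressing P-gp; assay medium lacked colchicine. 72 h drug exposure at 37 degree C, CellTiter-Glo.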
(In general: In qHTS, concentration-response curves come from the screen itself.)

The target of assay [2] is Cytochrome P450 2D6 (Homo sapiens) (UniProt P10635). Kind of assay: Cytochrome P450 family 2 subfamily D member 6 (CYP2D6) small molecule antagonists: luciferase biochemical (cell-free) qHTS assay (AID 1645840; active = well fitted curve in the direction sought with a large enough effect in the repeat runs; an effect the other way counts as inactive or inconclusive; also: nearly all actives have a fitted effect of over 55% in size; also: potency is read from the fitted curve at half-maximal effect; as to activity change, negative = inhibition: % is scaled to controls: 0 for no effect and ±100 for the full control effect). The essentials: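 P450-Glo luminescent screen: recombinant CYP2D6 enzyme–proluciferin substrate mix preincubated with compound 10 min at room temperature, then NADPH regeneration added for 1 h at room temperature. Detection reagent added for 20 min; luciferin light read as relative luminescence units.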
Sequence of Cytochrome P450 2D6 (Homo sapiens) (P10635 whole entry, looked up): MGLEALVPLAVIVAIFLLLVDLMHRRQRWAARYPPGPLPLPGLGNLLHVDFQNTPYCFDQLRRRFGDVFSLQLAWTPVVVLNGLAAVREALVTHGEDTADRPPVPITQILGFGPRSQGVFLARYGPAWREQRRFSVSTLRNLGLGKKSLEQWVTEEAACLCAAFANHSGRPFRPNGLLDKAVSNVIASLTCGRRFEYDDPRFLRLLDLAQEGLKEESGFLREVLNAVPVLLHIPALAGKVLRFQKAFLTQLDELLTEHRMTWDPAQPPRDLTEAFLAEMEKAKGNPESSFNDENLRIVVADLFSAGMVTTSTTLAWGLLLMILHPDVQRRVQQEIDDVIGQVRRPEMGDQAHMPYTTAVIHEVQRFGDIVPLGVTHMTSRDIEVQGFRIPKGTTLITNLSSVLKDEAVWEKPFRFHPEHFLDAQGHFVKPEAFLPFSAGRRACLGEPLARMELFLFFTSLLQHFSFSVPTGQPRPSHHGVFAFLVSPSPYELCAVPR

The target in assay [3] is Cytochrome P450 2C9 (Homo sapiens) (UniProt P11712). Kind of assay: Cytochrome P450 family 2 subfamily C member 9 (CYP2C9) small molecule antagonists: luciferase biochemical (cell-free) qHTS assay (AID 1645842; active = well fitted curve in the direction sought with a large enough effect in the repeat runs; an effect the other way counts as inactive or inconclusive; also: nearly all actives have a fitted effect of over 55% in size; also: potency is read from the fitted curve at half-maximal effect). The procedure, abridged: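 Luminescence, after 20 min with luciferin detection reagent, reflected CYP2C9 turnover during a 1 h NADPH-driven reaction at 37C. Enzyme-substrate mix contained 0.4% bovine serum albumin and was preincubated with compound 10 min at room temperature.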
Sequence of Cytochrome P450 2C9 (Homo sapiens) (P11712 whole entry, looked up): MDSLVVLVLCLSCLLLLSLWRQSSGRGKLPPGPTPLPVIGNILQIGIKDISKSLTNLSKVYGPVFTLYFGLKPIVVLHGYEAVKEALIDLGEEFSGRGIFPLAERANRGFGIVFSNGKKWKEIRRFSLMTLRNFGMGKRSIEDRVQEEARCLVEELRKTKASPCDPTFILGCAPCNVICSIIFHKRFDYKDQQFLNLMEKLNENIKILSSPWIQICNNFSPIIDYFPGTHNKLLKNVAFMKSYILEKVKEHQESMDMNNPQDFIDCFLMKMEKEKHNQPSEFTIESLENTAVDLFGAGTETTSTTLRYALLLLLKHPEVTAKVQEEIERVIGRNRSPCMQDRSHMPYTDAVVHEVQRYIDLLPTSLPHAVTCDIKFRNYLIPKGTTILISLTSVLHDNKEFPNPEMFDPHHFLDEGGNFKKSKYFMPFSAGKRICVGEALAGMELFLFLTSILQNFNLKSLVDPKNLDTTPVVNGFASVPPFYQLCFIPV

The nature of assay [4]: Primary qHTS for inhibitors of nuclear receptor binding SET domain protein 2 (NSD2) in an isogenic RCH-ACV NSD2 p.E1099K mutant (9B) (AID 1645876). Also: nearly all actives have a fitted effect of over 70% in size. Also: potency is read from the fitted curve at half-maximal effect.
Assay [5] is described as follows: Primary qHTS for inhibitors of nuclear receptor binding SET domain protein 2 (NSD2) in an RCH-ACV wild type WT cells (2C) (AID 1645877). Also: nearly all actives have a fitted effect of over 70% in size. Also: potency is read from the fitted curve at half-maximal effect.
For assay [6], the target named is Catechol O-methyltransferase (Homo sapiens) (UniProt P21964). As to the kind of experiment: Confirmatory Screen for Target Class Profiling of Small Molecule Inhibitors of Methyltransferases (AID 1745852). As to activity change, negative = inhibition: % is scaled to controls: 0 for no effect and ±100 for the full control effect. As to conditions: MTase-Glo luminescence, SAH detection, recombinant enzyme; measured here: COMT max response; stronger effect = lower value.
Sequence of Catechol O-methyltransferase (Homo sapiens) (P21964 whole entry, looked up): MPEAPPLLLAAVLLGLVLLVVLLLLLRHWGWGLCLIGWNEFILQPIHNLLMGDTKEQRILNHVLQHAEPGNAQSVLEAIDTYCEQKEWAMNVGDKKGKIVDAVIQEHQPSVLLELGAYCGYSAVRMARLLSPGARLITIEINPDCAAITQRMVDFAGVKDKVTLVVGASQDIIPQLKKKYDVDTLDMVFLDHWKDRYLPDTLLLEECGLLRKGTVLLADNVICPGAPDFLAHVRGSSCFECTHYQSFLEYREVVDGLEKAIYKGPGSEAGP
The target of assay [7] is Guanidinoacetate N-methyltransferase (Homo sapiens) (UniProt Q14353). The assay is described as above. The conditions noted are these: activity change, negative = inhibition: at 57.3 µM (top of the series) unless noted.
The target of assay [8] is Nicotinamide N-methyltransferase (Homo sapiens) (UniProt P40261). The description is as above. As to conditions: MTase-Glo luminescence, SAH detection, recombinant enzyme; measured here: NNMT max response; stronger effect = lower value.
Sequence of Nicotinamide N-methyltransferase (Homo sapiens) (P40261 whole entry, looked up): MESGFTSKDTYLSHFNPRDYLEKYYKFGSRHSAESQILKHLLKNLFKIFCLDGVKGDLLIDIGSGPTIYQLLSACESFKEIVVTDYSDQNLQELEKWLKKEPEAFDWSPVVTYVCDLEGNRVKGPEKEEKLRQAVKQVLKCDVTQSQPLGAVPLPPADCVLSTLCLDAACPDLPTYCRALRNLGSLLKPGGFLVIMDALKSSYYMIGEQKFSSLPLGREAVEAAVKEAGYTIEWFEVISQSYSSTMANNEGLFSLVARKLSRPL
The target of assay [9] is Phenylethanolamine N-methyltransferase (Homo sapiens) (UniProt P11086). The assay is described as above. As to conditions: MTase-Glo luminescence, SAH detection, recombinant enzyme; measured here: PNMT max response; stronger effect = lower value.
Sequence of Phenylethanolamine N-methyltransferase (Homo sapiens) (P11086 whole entry, looked up): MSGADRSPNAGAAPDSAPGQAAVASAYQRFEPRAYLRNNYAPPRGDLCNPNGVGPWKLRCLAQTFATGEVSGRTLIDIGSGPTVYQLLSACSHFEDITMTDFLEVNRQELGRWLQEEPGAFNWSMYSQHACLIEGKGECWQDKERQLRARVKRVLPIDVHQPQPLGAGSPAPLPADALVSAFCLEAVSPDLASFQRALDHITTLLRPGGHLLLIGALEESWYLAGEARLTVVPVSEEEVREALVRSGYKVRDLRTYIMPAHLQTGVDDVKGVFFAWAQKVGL
Another assay relates to HEK293. As to the kind of experiment: Cytotoxic Profiling of Annotated Libraries Using Quantitative High-Throughput Screening (AID 1296008). Also: nearly all actives have a fitted effect of over 60% in size. Also: potency is read from the fitted curve at half-maximal effect. As to max response: % is scaled to controls: 0 for no effect and ±100 for the full control effect. As to conditions: Five cell lines viability, CellTiter-Glo ATP luminescence, 48-72 h; max response: stronger effect = lower value. The procedure, abridged: (§1)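 Cells exposed to compounds for 48 or 72 hr at 37 degrees Celsius. Viability read as ATP-coupled luminescence with CellTiter-Glo after 10 min at room temperature.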

Another assay concerns KB-3-1. Described as above. As to conditions: Five cell lines viability, CellTiter-Glo ATP luminescence, 48-72 h; max response: stronger effect = lower value. The procedure, abridged:
as §1
(In ATP-based viability assays light output follows the ATP content of the culture.)

The test system of the next assay is HeLa. Kind of assay: Primary qHTS to identify gynecologic anti-cancer compounds using libraries of approved drugs and bioactive compounds (AID 1345084). Also: nearly all actives have a fitted effect of over 55% in size. Also: potency is read from the fitted curve at half-maximal effect. As to conditions: Gynecologic cancer cell panel viability, ATPlite luminescence, 48 h; series mostly up to 57.5 µM. The procedure, abridged: (§2)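 Cells, 1,000 per well, plated 16 h, then exposed 48 h at 37 C to compounds. Viability by ATPlite luminescence after 15 min at room temperature.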

For assay [10], the system named is Zika virus NS2B-NS3 protease (unlinked complex). Kind of assay: Primary screen GU Rhodamine qHTS for Zika virus inhibitors: Unlinked NS2B-NS3 protease assay (AID 1347159). Also: nearly all actives have a fitted effect of over 60% in size. Also: potency is read from the fitted curve at half-maximal effect. As to activity change, negative = inhibition: % is scaled to controls: 0 for no effect and ±100 for the full control effect. The essentials:
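Noncovalent NS2B hydrophilic domain/NS3 protease complex (25 nM final) in 10 mM Tris-HCl pH 8.0, 0.01% Tween 20, preincubated 15 min with compounds (up to 114 microM), then 1.5 microM Rhodamine110 substrate. Fluorescence change over 15 min fitted to 4-parameter Hill.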

Assay [11] in a line: qHTS drug screen for cell cycle checkpoint inhibitors in PARPi-resistant BRCA-mutant ovarian cancer cell lines. (AID 1963452; calls by dose curve). The conditions noted are these: PEO1/OlaR viability, CellTiter-Glo luminescence, 96 h, stronger effect = lower value. The essentials: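 PEO1, PEO4 and PEO1/OlaR ovarian cancer cells, 600 per well, exposed 96 h at 37C to a dilution series. Viability read by CellTiter-Glo luminescence, normalized to DMSO and empty wells; activity summarized as Z-AUC.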

A further assay relates to SKOV3. Kind of assay: Primary qHTS to identify gynecologic anti-cancer compounds using libraries of approved drugs and bioactive compounds (AID 1345084). Also: nearly all actives have a fitted effect of over 55% in size. Also: potency is read from the fitted curve at half-maximal effect. The conditions noted are these: Gynecologic cancer cell panel viability, ATPlite luminescence, 48 h; series mostly up to 57.5 µM. The essentials: as §2
Another assay relates to CRL-7250. Kind of assay: Cytotoxic Profiling of Annotated Libraries Using Quantitative High-Throughput Screening (AID 1296008). Also: nearly all actives have a fitted effect of over 60% in size. Also: potency is read from the fitted curve at half-maximal effect. The conditions noted are these: Five cell lines viability, CellTiter-Glo ATP luminescence, 48-72 h; max response: stronger effect = lower value. The procedure, abridged: as §1
Assay [12] in a line: P-glycoprotein substrates identified in KB-3-1 adenocarcinoma cell line, qHTS therapeutic library screen (AID 1346986). Also: nearly all actives have a fitted effect of over 60% in size. The procedure, abridged: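 Compounds were tested in dose-response against KB-3-1 and KB-8-5-11 cells at 37 degree C for 72 h, and viability was measured by luminescence. AC50 values came from curve fitting with class-based activity calls.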
The next assay relates to HACAT. Kind of assay: qHTS assay to identify novel small-molecules to repurpose for Merkel cell carcinoma treatment (AID 1296009). Also: nearly all actives have a fitted effect of over 60% in size. The conditions noted are these: MCC and control cell lines, CellTiter-Glo viability, 72 h; at 44.8 µM (top of the series) unless noted. The essentials: (§3)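 Cells were incubated with compound for 72 hr at 37 degree celsius before CellTiter-Glo addition. Luminescence was normalized with no-cell wells as full cytotoxicity and DMSO as baseline.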

In the next assay the test system is NIH3T3. The description is as above. The conditions noted are these: MCC and control cell lines, CellTiter-Glo viability, 72 h; at 44.8 µM (top of the series) unless noted. The essentials: as §3

Each structure is given as a SMILES string. Records with an inconclusive call do not appear. Calls of active or inactive are those of the source. Unless noted, calls follow the shape of the dose curve; as a rule, active = well fitted curve in the direction sought with a large enough effect; inconclusive = small, poorly fitted or top-dose-only effect, or another doubt; inactive = no such curve, though single readings can be large; an effect the other way counts as inactive or inconclusive.

In the case of `O=C1Nc2ccc3ncsc3c2/C1=C/c1cnc[nH]1`, the Potency in assay [1] was 1.64 µM (active); in assay [2] it was 1.69 µM (active); in [3], 3.38 µM (active); in assay [4] it was 0.649 µM (active); in [5] it was 0.578 µM (active); in the assay on HEK293 it was 5.17 µM (active). In addition, the Potency in the assay with KB-3-1 was 2.31 µM (active); in the assay with HeLa it was 22.4 µM (active). For the same molecule, the activity in assay [6] was -10.3%; in assay [8], -8.72%; in assay [9], -10%. Moreover, the activity change, negative = inhibition in assay [7] is -5.42%.

For `NC(=O)[C@@H](CC1CC1)[C@@H](CCC(F)(F)F)C(=O)N[C@H]1N=C(c2ccccc2)c2cccc(F)c2NC1=O`, the Potency result (in assay [1]; in assay [10]; in assay [2]; in [4]; in [5]; in the assay with HeLa) was “inactive” throughout. The Potency entry in the assay on SKOV3 was “inactive”. The Z-AUC in assay [11] is -1.08 (inactive); in assay [11] (measured here: PEO1 parental Z-AUC), -0.643; in assay [11] (measured here: PEO4 Z-AUC), -1.43. The figures for the max response in the assay on HEK293 and in the assay on KB-3-1 were 0.706% (inactive) and 4.24% (inactive), respectively.

In the case of `CCOP(=O)(OCC)Oc1ccc2c(C)cc(=O)oc2c1`, the Potency entry (in assay [5]; in the assay with HeLa; with SKOV3) was “inactive” each time. Moreover, the max response in the assay with CRL-7250 was -4.98% (inactive).

Regarding `CC/C=C/C=C/C1(C)OC(OC)=C(C(=O)C2C(C)C(=O)c3cc(OC)c(O)c(O)c3C2(C)O)C1=O` (stereo not given), the values for the Potency in [10] and in assay [5] were 6.31 µM (active) and 7.09 µM (active), respectively. In addition, the max response in the assay with CRL-7250 is -16.8% (inactive). Besides, the Potency entry with HeLa is “inactive”.

In the case of `COc1cc2c(cc1O)C1(C)CCC(O)C(C)(C)C1CC2=O` (stereo not given), the Potency entry (in [12]; in [1]; in assay [10]; in assay [4]; in assay [5]; in the assay on HeLa) was “inactive” throughout. Besides, the Potency result in the assay with SKOV3 is “inactive”. Further, in the assay with HEK293, the max response is -7.2% (inactive). Besides, the outcome in the assay on KB-3-1, in the assay on HACAT and in the assay with NIH3T3 was “inactive” throughout.

Regarding `CO[C@@H]1[C@@H](O)[C@@H](O[C@H]2CC[C@]3(C=O)C4CC[C@]5(C)[C@@H](C6=CC(=O)OC6)CC[C@]5(O)[C@@H]4CC[C@H]3C2)O[C@@H](C)[C@H]1O[C@@H]1O[C@H](CO[C@@H]2O[C@H](CO)[C@@H](O)[C@H](O)[C@H]2O)[C@@H](O)[C@H](O)[C@H]1O` (stereo not given in full), the Potency is 3.48 µM (active) in [1], 2.75 µM (active) in assay [4], 3.46 µM (active) in assay [5] and 2.19 µM (active) in the assay on CRL-7250. In assay [10], the Potency entry is “inactive”. Also, the outcome with NIH3T3 was “inactive [at 9.27 µM]”.

As for `CCOC(=O)c1ccc(-c2ccc(OC(=O)N(C)Cc3cccc(-c4ccncc4)c3)cc2)cc1`, the Potency entry (in assay [1]; in [10]; in assay [4]; in the assay with HeLa; in the assay with SKOV3) was “inactive” in each case. The Potency in assay [2] was 6.74 µM (active); in assay [3], 0.952 µM (active); in the assay with HEK293, 9.2 µM (active). The max response in the assay with KB-3-1 was 1.19% (inactive).

For `COC1(C[S@@](=O)c2ccccc2)CCN(CCc2c[nH]c3ccc(F)cc23)CC1`, the Potency entry (in assay [1]; in [10]; in assay [3]; in the assay on HeLa; in the assay with SKOV3) was “inactive” each time. Moreover, in [2], the Potency is 2.39 µM (active). Also, the max response in the assay with CRL-7250 is 3.05% (inactive).

Source of the values: PubChem BioAssay (NCATS).
